In one test the target is PUM1 PUF domain R1-SGE (Homo sapiens, UniProt Q14671 828-1176, R864G;Q867E). As to the kind of experiment: yeast three-hybrid, YBZ-1, SC-Leu-His + 0.5 mM 3-AT, 4 days. The note with it: tags: N-Gal4 AD-HA kept; label: inside an RPR1-promoter hybrid RNA with tandem MS2 sites; ssRNA. In outline: (§1)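 Pumilio-1 PUF domain libraries, randomized at the three base-contacting residues of each repeat, were co-expressed with matching RNA elements from a centromeric plasmid in strain YBZ-1, which carries a LexA–MS2 coat fusion and a HIS3 reporter. Transformants grew for four days on SC-Leu (input) or on SC-Leu-His + 0.5 mM 3-AT (selection), and the repeat regions were PCR-amplified and Illumina-sequenced. The interaction score is the log change in variant frequency from input to selection. That logarithm is base 2, with a pseudocount of 1 where a variant was absent.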
PUM1 PUF domain R1-SGE, sequence (Q14671 828-1176 R864G/Q867E): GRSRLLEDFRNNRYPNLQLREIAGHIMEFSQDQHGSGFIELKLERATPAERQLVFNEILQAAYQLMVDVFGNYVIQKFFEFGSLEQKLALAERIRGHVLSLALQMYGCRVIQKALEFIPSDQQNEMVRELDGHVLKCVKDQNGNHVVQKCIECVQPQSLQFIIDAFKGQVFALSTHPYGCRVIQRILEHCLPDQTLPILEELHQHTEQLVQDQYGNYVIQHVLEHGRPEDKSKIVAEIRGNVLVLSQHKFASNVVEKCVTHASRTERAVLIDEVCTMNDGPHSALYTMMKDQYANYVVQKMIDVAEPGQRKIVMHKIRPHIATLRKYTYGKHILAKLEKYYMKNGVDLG
For the sequence “GGCUAGAACUAGUGGAUCCCCCGGCGCCCGGCGGCUCGAGCCCGGGUAAGUGUAAAUUGUCUGCAUGCCGCCGGGCGCCAUGCCUGCAGGUCGACUCUAGAAAACAUG”, the binding signal was 3.87 log2 enrichment (interaction score).

As to “GGCUAGAACUAGUGGAUCCCCCGGCGCCCGGCGGCUCGAGCCCGGGUAAGUGUAAAUGGUCUGCAUGCCGCCGGGCGCCAUGCCUGCAGGUCGACUCUAGAAAACAUG”, the binding signal was 5.2 log2 enrichment (interaction score).

As to “GGCUAGAACUAGUGGAUCCCCCGGCGCCCGGCGGCUCGAGCCCGGGUAAGUGUAAAUCGUCUGCAUGCCGCCGGGCGCCAUGCCUGCAGGUCGACUCUAGAAAACAUG”, the binding signal was 1.55 log2 enrichment (interaction score).

The target of the next test is PUM1 PUF domain R4-ARS (Homo sapiens, UniProt Q14671 828-1176, N971A;H972R;Q975S). Described as above. The note with it: tags: N-Gal4 AD-HA kept; label: inside an RPR1-promoter hybrid RNA with tandem MS2 sites; ssRNA. A digest of the protocol: as §1
PUM1 PUF domain R4-ARS, sequence (Q14671 828-1176 N971A/H972R/Q975S): as the sequence (Q14671 828-1176 R864G/Q867E) above, with G37R, E40Q, N144A, H145R, Q148S counted along it
Take “GGCUAGAACUAGUGGAUCCCCCGGCGCCCGGCGGCUCGAGCCCGGGUAAGUGUACAUAGUCUGCAUGCCGCCGGGCGCCAUGCCUGCAGGUCGACUCUAGAAAACAUG”: the binding signal is 3.28 log2 enrichment (interaction score).

Consider “GGCUAGAACUAGUGGAUCCCCCGGCGCCCGGCGGCUCGAGCCCGGGUAAGUGUAAAUAGUCUGCAUGCCGCCGGGCGCCAUGCCUGCAGGUCGACUCUAGAAAACAUG”, for which the binding signal is 4.61 log2 enrichment (interaction score).

As for “GGCUAGAACUAGUGGAUCCCCCGGCGCCCGGCGGCUCGAGCCCGGGUAAGUGUAUAUAGUCUGCAUGCCGCCGGGCGCCAUGCCUGCAGGUCGACUCUAGAAAACAUG”, the binding signal is 2.12 log2 enrichment (interaction score).

In the next test the target is PUM1 PUF domain R4-CPG (Homo sapiens, UniProt Q14671 828-1176, N971C;H972P;Q975G). Described as above. The note with it: tags: N-Gal4 AD-HA kept; label: inside an RPR1-promoter hybrid RNA with tandem MS2 sites; ssRNA. In outline: as §1
PUM1 PUF domain R4-CPG, sequence (Q14671 828-1176 N971C/H972P/Q975G): as the sequence (Q14671 828-1176 R864G/Q867E) above, with G37R, E40Q, N144C, H145P, Q148G counted along it
For the sequence “GGCUAGAACUAGUGGAUCCCCCGGCGCCCGGCGGCUCGAGCCCGGGUAAGUGUACAUAGUCUGCAUGCCGCCGGGCGCCAUGCCUGCAGGUCGACUCUAGAAAACAUG”, the binding signal is 2.44 log2 enrichment (interaction score).

For the sequence “GGCUAGAACUAGUGGAUCCCCCGGCGCCCGGCGGCUCGAGCCCGGGUAAGUGUAAAUAGUCUGCAUGCCGCCGGGCGCCAUGCCUGCAGGUCGACUCUAGAAAACAUG”, the binding signal is 4.34 log2 enrichment (interaction score).

In the case of “GGCUAGAACUAGUGGAUCCCCCGGCGCCCGGCGGCUCGAGCCCGGGUAAGUGUAUAUAGUCUGCAUGCCGCCGGGCGCCAUGCCUGCAGGUCGACUCUAGAAAACAUG”, the binding signal is 3.14 log2 enrichment (interaction score).

The values above are taken from PMC8384837, “Expanding the binding specificity for RNA recognition by a PUF domain”.
